# Assay results from article PMC8384837, “Expanding the binding specificity for RNA recognition by a PUF domain”.
# Key:
# Assay in all cases: yeast three-hybrid, YBZ-1, SC-Leu-His + 0.5 mM 3-AT, 4 days
# Details in all cases: tags: N-Gal4 AD-HA kept; label: inside an RPR1-promoter hybrid RNA with tandem MS2 sites; ssRNA
# PUM1 PUF domain R1-YVR = PUM1 PUF domain R1-YVR (Homo sapiens, UniProt Q14671 828-1176, S863Y;R864V;Q867R)
# Summary of the method: (§1)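 Each repeat of the Pumilio-1 PUF domain was randomized at its three base-contacting residues, and these libraries were co-expressed from a centromeric plasmid with matching RNA elements in strain YBZ-1. After four days on SC-Leu (input) or SC-Leu-His + 0.5 mM 3-AT (selection), the repeat regions were PCR-amplified and Illumina-sequenced. The interaction score compares variant frequency between input and selection as a log change, computed in log2 with a pseudocount of 1 for absent variants.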
# PUM1 PUF domain R1-KGV = PUM1 PUF domain R1-KGV (Homo sapiens, UniProt Q14671 828-1176, S863K;R864G;Q867V)
# Summary of the method: as §1
# PUM1 PUF domain R1-KME = PUM1 PUF domain R1-KME (Homo sapiens, UniProt Q14671 828-1176, S863K;R864M;Q867E)
# Summary of the method: as §1
# PUM1 PUF domain R3-RSS = PUM1 PUF domain R3-RSS (Homo sapiens, UniProt Q14671 828-1176, C935R;R936S;Q939S)
# Summary of the method: as §1
# PUM1 PUF domain R5-LHA = PUM1 PUF domain R5-LHA (Homo sapiens, UniProt Q14671 828-1176, C1007L;R1008H;Q1011A)
# Summary of the method: as §1
# PUM1 PUF domain R5-RRR = PUM1 PUF domain R5-RRR (Homo sapiens, UniProt Q14671 828-1176, C1007R;Q1011R)
# Summary of the method: as §1
# PUM1 PUF domain R8-KFF = PUM1 PUF domain R8-KFF (Homo sapiens, UniProt Q14671 828-1176, N1122K;Y1123F;Q1126F)
# Summary of the method: as §1
# PUM1 PUF domain R8-HFV = PUM1 PUF domain R8-HFV (Homo sapiens, UniProt Q14671 828-1176, N1122H;Y1123F;Q1126V)
# Summary of the method: as §1
# PUM1 PUF domain R8-RWT = PUM1 PUF domain R8-RWT (Homo sapiens, UniProt Q14671 828-1176, N1122R;Y1123W;Q1126T)
# Summary of the method: as §1
# PUM1 PUF domain R6-VWK = biological target: T1, PUM1 PUF domain R6-VWK (Homo sapiens, UniProt Q14671 828-1176, N1043V;Y1044W;Q1047K)
# T1 sequence: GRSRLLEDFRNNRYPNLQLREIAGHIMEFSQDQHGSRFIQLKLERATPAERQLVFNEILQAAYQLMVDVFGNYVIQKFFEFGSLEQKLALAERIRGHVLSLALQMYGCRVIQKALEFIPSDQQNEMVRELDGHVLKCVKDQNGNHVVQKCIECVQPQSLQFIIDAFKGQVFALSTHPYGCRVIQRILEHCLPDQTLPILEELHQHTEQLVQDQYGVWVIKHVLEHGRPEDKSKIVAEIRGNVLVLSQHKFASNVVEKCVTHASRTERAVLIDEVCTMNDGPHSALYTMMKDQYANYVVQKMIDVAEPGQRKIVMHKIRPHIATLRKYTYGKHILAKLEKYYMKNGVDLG
# Summary of the method: as §1
# PUM1 PUF domain R2-DWQ = PUM1 PUF domain R2-DWQ (Homo sapiens, UniProt Q14671 828-1176, N899D;Y900W)
# Summary of the method: as §1
# PUM1 PUF domain R2-LFV = PUM1 PUF domain R2-LFV (Homo sapiens, UniProt Q14671 828-1176, N899L;Y900F;Q903V)
# Summary of the method: as §1
# PUM1 PUF domain R3-RTH = PUM1 PUF domain R3-RTH (Homo sapiens, UniProt Q14671 828-1176, C935R;R936T;Q939H)
# Summary of the method: as §1
# PUM1 PUF domain R5-RTR = PUM1 PUF domain R5-RTR (Homo sapiens, UniProt Q14671 828-1176, C1007R;R1008T;Q1011R)
# Summary of the method: as §1
# PUM1 PUF domain R5-RGQ = PUM1 PUF domain R5-RGQ (Homo sapiens, UniProt Q14671 828-1176, C1007R;R1008G)
# Summary of the method: as §1
# PUM1 PUF domain R8-RYE = PUM1 PUF domain R8-RYE (Homo sapiens, UniProt Q14671 828-1176, N1122R;Q1126E)
# Summary of the method: as §1
# PUM1 PUF domain R7-ATR = PUM1 PUF domain R7-ATR (Homo sapiens, UniProt Q14671 828-1176, S1079A;N1080T;E1083R)
# Summary of the method: as §1
# PUM1 PUF domain R7-RRK = PUM1 PUF domain R7-RRK (Homo sapiens, UniProt Q14671 828-1176, S1079R;N1080R;E1083K)
# Summary of the method: as §1
# PUM1 PUF domain R4-FHR = PUM1 PUF domain R4-FHR (Homo sapiens, UniProt Q14671 828-1176, N971F;Q975R)
# Summary of the method: as §1
# PUM1 PUF domain R2-MWR = PUM1 PUF domain R2-MWR (Homo sapiens, UniProt Q14671 828-1176, N899M;Y900W;Q903R)
# Summary of the method: as §1
# PUM1 PUF domain R5-RRR, sequence (Q14671 828-1176 C1007R/Q1011R): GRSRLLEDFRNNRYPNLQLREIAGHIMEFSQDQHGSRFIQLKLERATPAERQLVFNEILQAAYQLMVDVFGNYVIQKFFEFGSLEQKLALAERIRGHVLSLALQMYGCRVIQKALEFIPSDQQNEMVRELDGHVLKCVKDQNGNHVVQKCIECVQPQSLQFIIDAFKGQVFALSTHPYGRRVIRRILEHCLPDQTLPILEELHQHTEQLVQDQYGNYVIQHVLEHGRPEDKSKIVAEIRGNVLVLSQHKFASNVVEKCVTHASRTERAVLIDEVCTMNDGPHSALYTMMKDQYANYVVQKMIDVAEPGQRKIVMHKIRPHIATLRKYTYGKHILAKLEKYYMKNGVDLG
# PUM1 PUF domain R1-YVR, sequence (Q14671 828-1176 S863Y/R864V/Q867R): as the sequence (Q14671 828-1176 C1007R/Q1011R) above, with S36Y, R37V, Q40R, R180C, R184Q counted along it
# PUM1 PUF domain R5-LHA, sequence (Q14671 828-1176 C1007L/R1008H/Q1011A): as the sequence (Q14671 828-1176 C1007R/Q1011R) above, with R180L, R181H, R184A counted along it
# PUM1 PUF domain R8-KFF, sequence (Q14671 828-1176 N1122K/Y1123F/Q1126F): as the sequence (Q14671 828-1176 C1007R/Q1011R) above, with R180C, R184Q, N295K, Y296F, Q299F counted along it
sequence,measurement,setting,value
GGCUAGAACUAGUGGAUCCCCCGGCGCCCGGCGGCUCGAGCCCGGGUAAGUGUAAAUCGUCUGCAUGCCGCCGGGCGCCAUGCCUGCAGGUCGACUCUAGAAAACAUG,binding signal,PUM1 PUF domain R1-YVR,6.93 log2 enrichment (interaction score)
same,binding signal,PUM1 PUF domain R1-KGV,4.16 log2 enrichment (interaction score)
same,binding signal,PUM1 PUF domain R1-KME,4.22 log2 enrichment (interaction score)
GGCUAGAACUAGUGGAUCCCCCGGCGCCCGGCGGCUCGAGCCCGGGUAAGUGUAAGUAGUCUGCAUGCCGCCGGGCGCCAUGCCUGCAGGUCGACUCUAGAAAACAUG,binding signal,PUM1 PUF domain R3-RSS,0.48 log2 enrichment (interaction score)
GGCUAGAACUAGUGGAUCCCCCGGCGCCCGGCGGCUCGAGCCCGGGUAAGUGUAAAUAGUCUGCAUGCCGCCGGGCGCCAUGCCUGCAGGUCGACUCUAGAAAACAUG,binding signal,PUM1 PUF domain R5-LHA,2.04 log2 enrichment (interaction score)
same,binding signal,PUM1 PUF domain R5-RRR,2.32 log2 enrichment (interaction score)
same,binding signal,PUM1 PUF domain R8-KFF,2.66 log2 enrichment (interaction score)
same,binding signal,PUM1 PUF domain R8-HFV,2.65 log2 enrichment (interaction score)
same,binding signal,PUM1 PUF domain R8-RWT,4.9 log2 enrichment (interaction score)
same,binding signal,PUM1 PUF domain R6-VWK,5.58 log2 enrichment (interaction score)
GGCUAGAACUAGUGGAUCCCCCGGCGCCCGGCGGCUCGAGCCCGGGUAAGUGUAAAAAGUCUGCAUGCCGCCGGGCGCCAUGCCUGCAGGUCGACUCUAGAAAACAUG,binding signal,PUM1 PUF domain R2-DWQ,7.04 log2 enrichment (interaction score)
same,binding signal,PUM1 PUF domain R2-LFV,4.38 log2 enrichment (interaction score)
GGCUAGAACUAGUGGAUCCCCCGGCGCCCGGCGGCUCGAGCCCGGGUAAGUGUGAAUAGUCUGCAUGCCGCCGGGCGCCAUGCCUGCAGGUCGACUCUAGAAAACAUG,binding signal,PUM1 PUF domain R5-RRR,1.36 log2 enrichment (interaction score)
GGCUAGAACUAGUGGAUCCCCCGGCGCCCGGCGGCUCGAGCCCGGGUAAGUGUAAAUGGUCUGCAUGCCGCCGGGCGCCAUGCCUGCAGGUCGACUCUAGAAAACAUG,binding signal,PUM1 PUF domain R1-YVR,3.38 log2 enrichment (interaction score)
GGCUAGAACUAGUGGAUCCCCCGGCGCCCGGCGGCUCGAGCCCGGGUAAGGGUAAAUAGUCUGCAUGCCGCCGGGCGCCAUGCCUGCAGGUCGACUCUAGAAAACAUG,binding signal,PUM1 PUF domain R8-KFF,2.27 log2 enrichment (interaction score)
GGCUAGAACUAGUGGAUCCCCCGGCGCCCGGCGGCUCGAGCCCGGGUAAGUGUAAUUAGUCUGCAUGCCGCCGGGCGCCAUGCCUGCAGGUCGACUCUAGAAAACAUG,binding signal,PUM1 PUF domain R3-RSS,3.63 log2 enrichment (interaction score)
same,binding signal,PUM1 PUF domain R3-RTH,3.6 log2 enrichment (interaction score)
GGCUAGAACUAGUGGAUCCCCCGGCGCCCGGCGGCUCGAGCCCGGGUAAGUGUCAAUAGUCUGCAUGCCGCCGGGCGCCAUGCCUGCAGGUCGACUCUAGAAAACAUG,binding signal,PUM1 PUF domain R5-RTR,3.19 log2 enrichment (interaction score)
same,binding signal,PUM1 PUF domain R5-LHA,3 log2 enrichment (interaction score)
same,binding signal,PUM1 PUF domain R5-RRR,4.35 log2 enrichment (interaction score)
same,binding signal,PUM1 PUF domain R5-RGQ,2.62 log2 enrichment (interaction score)
GGCUAGAACUAGUGGAUCCCCCGGCGCCCGGCGGCUCGAGCCCGGGUAAGCGUAAAUAGUCUGCAUGCCGCCGGGCGCCAUGCCUGCAGGUCGACUCUAGAAAACAUG,binding signal,PUM1 PUF domain R8-RYE,3.48 log2 enrichment (interaction score)
same,binding signal,PUM1 PUF domain R8-KFF,2.98 log2 enrichment (interaction score)
same,binding signal,PUM1 PUF domain R8-HFV,3.91 log2 enrichment (interaction score)
same,binding signal,PUM1 PUF domain R8-RWT,5.51 log2 enrichment (interaction score)
GGCUAGAACUAGUGGAUCCCCCGGCGCCCGGCGGCUCGAGCCCGGGUAAGUGUUAAUAGUCUGCAUGCCGCCGGGCGCCAUGCCUGCAGGUCGACUCUAGAAAACAUG,binding signal,PUM1 PUF domain R5-RTR,2.56 log2 enrichment (interaction score)
same,binding signal,PUM1 PUF domain R5-LHA,4.62 log2 enrichment (interaction score)
same,binding signal,PUM1 PUF domain R5-RRR,4.33 log2 enrichment (interaction score)
same,binding signal,PUM1 PUF domain R5-RGQ,4.2 log2 enrichment (interaction score)
GGCUAGAACUAGUGGAUCCCCCGGCGCCCGGCGGCUCGAGCCCGGGUAAGUGUAAAUUGUCUGCAUGCCGCCGGGCGCCAUGCCUGCAGGUCGACUCUAGAAAACAUG,binding signal,PUM1 PUF domain R1-YVR,6.97 log2 enrichment (interaction score)
same,binding signal,PUM1 PUF domain R1-KGV,3.66 log2 enrichment (interaction score)
GGCUAGAACUAGUGGAUCCCCCGGCGCCCGGCGGCUCGAGCCCGGGUAAGUUUAAAUAGUCUGCAUGCCGCCGGGCGCCAUGCCUGCAGGUCGACUCUAGAAAACAUG,binding signal,PUM1 PUF domain R7-ATR,3.43 log2 enrichment (interaction score)
same,binding signal,PUM1 PUF domain R7-RRK,4.3 log2 enrichment (interaction score)
GGCUAGAACUAGUGGAUCCCCCGGCGCCCGGCGGCUCGAGCCCGGGUAAGUGUAUAUAGUCUGCAUGCCGCCGGGCGCCAUGCCUGCAGGUCGACUCUAGAAAACAUG,binding signal,PUM1 PUF domain R4-FHR,3.37 log2 enrichment (interaction score)
GGCUAGAACUAGUGGAUCCCCCGGCGCCCGGCGGCUCGAGCCCGGGUAAGUGUAAACAGUCUGCAUGCCGCCGGGCGCCAUGCCUGCAGGUCGACUCUAGAAAACAUG,binding signal,PUM1 PUF domain R2-MWR,5.06 log2 enrichment (interaction score)
same,binding signal,PUM1 PUF domain R2-DWQ,4.49 log2 enrichment (interaction score)
GGCUAGAACUAGUGGAUCCCCCGGCGCCCGGCGGCUCGAGCCCGGGUAAGUCUAAAUAGUCUGCAUGCCGCCGGGCGCCAUGCCUGCAGGUCGACUCUAGAAAACAUG,binding signal,PUM1 PUF domain R7-RRK,1.72 log2 enrichment (interaction score)
GGCUAGAACUAGUGGAUCCCCCGGCGCCCGGCGGCUCGAGCCCGGGUAAGUGAAAAUAGUCUGCAUGCCGCCGGGCGCCAUGCCUGCAGGUCGACUCUAGAAAACAUG,binding signal,PUM1 PUF domain R6-VWK,7.03 log2 enrichment (interaction score)
